Unmarked numbers belong to inactive results. Entries that show only a call come without a potency. Active and inactive are the calls of the source. Calls come from the whole dose curve.

This assay can be described thus: G protein-coupled receptor (GPCR) small molecule agonists, calcium flux assay: HEK293 wild type cell line counter screen (AID 1920065). Particulars: HEK293 WT calcium flux, fluorescence, agonist mode; series mostly up to 57.6 µM; activation: at the top concentration. An excerpt:
U.S. Tox21 Program National Center for Advancing Translational Sciences [NCATS] Division of Preclinical Innovation [DPI] U.S. Environmental Protection Agency [EPA] National Institutes of Environmental Health Sciences [NIEHS] National Toxicology Program [NTP] U.S. Food and Drug Administration [FDA] Assay overview: The increased intracellular calcium release that occurred upon G protein-coupled receptor (GPCR) activation led to the frequent use of calcium flux assays to detect GPCR activation. For the purpose of studying and screening compounds that may activate GPCR, receptor-overexpressing models were typically generated using Hek293 wild-type (WT) cells. In order to eliminate the compounds that may have induced calcium release for non-specific activation, a counter-assay utilizing calcium flux on Hek293 WT cells was performed. The data were formulated in order to serve as a control for any calcium flux detection utilizing Hek293 cells with either GPCR overexpression or gene modification. The procurement of Hek293 WT cells from ATCC. Fluorescence intensity can be utilized to determine the activation of the compound in a calcium flux assay. As a counter control, this cell line was utilized to screen the Tox21 10K compound library.
Assay Protocol Summary: Hek293 cells were dispensed at 1500cells/4uL/well in 1536-well black wall/clear bottom plates using a multidrop dispenser. After the assay plates were incubated at a 37 C/5% CO2 incubator for 18 hours, 4 uL of Calcium Dye Solution was added to each well. The plates were incubated at 37 C for 1 hour. For agonist mode, 23 nL of compounds dissolved in DMSO, positive control (ATP) or DMSO only was transferred to the assay plate by a pin tool station. The fluorescence intensity in the plates was measured using FDSS 7000EX kinetic plate reader with a filter set of Ex/Em=480/540 for 3 min at 1 sec intervals. Each test compound was measured at 15 concentrations and in triplicates.
Turning to `CCNCC`, the Potency result was “inactive”.
Still for that read-out and setting: then `O=C(O)CC[N+](=O)[O-]`, with “inactive”.
On the same count and under the same terms, then `O=S(=O)(O)OOS(=O)(=O)O`, with “inactive”.
As for `C=C(C#N)CCC#N`, the “activation” value is -0.047%.
The same measure, in the same setting: in the case of `CC1(C)C(C=C(Cl)Cl)C1C(=O)OC(C#N)c1ccc(F)c(Oc2ccccc2)c1` (stereo not given) it was -0.149%.
Consider `c1cc2c3c(cccc3c1)CC2`, for which the Potency entry was “inactive”.
The same measure, in the same setting: in the case of `CCCN(CCC)c1c([N+](=O)[O-])cc(C(C)C)cc1[N+](=O)[O-]` it was “inactive”; in that of `O=P(O)(O)CN(CP(=O)(O)O)CP(=O)(O)O`, “inactive”; in that of `O=[N+]([O-])c1ccc(Cl)c([N+](=O)[O-])c1`, “inactive”.
Consider `CC(=O)C1CCOC1=O` (stereo not given), for which the Potency result is “inactive”.
With `CCCCCCC#N`, the “activation” value is -0.304%.
As to `ClC1=C(Cl)C2(Cl)C3C(Cl)C=CC3C1(Cl)C2(Cl)Cl` (stereo not given), the Potency entry is “inactive”.
Consider `CCCCCCCCCCCC#N`, for which the Potency result is “inactive”.
The same measure, in the same setting: then `[N-]=[N+]=CC(=O)OC[C@H](N)C(=O)O`, with “inactive”.
On the same count and under the same terms, in the case of `CCCCCCCCOC(=O)c1ccccc1C(=O)OCCCCCCCC` it was “inactive”.
Consider `O=S(=O)(c1ccc(O)cc1)c1ccc(O)cc1`, for which the Potency entry was “inactive”.
`CCN(N=O)C(N)=O`: the Potency entry was “inactive”.
`CC(C)OC(=S)S`: the “activation” value was -0.111%.
Turning to `Cl/C=C/Cl`, the Potency entry was “inactive”.
On the same count and under the same terms, in the case of `OCC1CO1` (stereo not given) it was “inactive”.
For `COP(=O)(OC)OC`, the “activation” value is -0.0211%.
For the compound `OC(O)C(Cl)(Cl)Cl`, the Potency entry was “inactive”.
The same measure, in the same setting: in the case of `C=CC#N` it was “inactive”; in that of `C=CCN=C=S`, “inactive”.
`S=C=S`: the “activation” value was -0.0167%.
On the same count and under the same terms, in the case of `COC(=O)c1cncn1C(C)c1ccccc1` (stereo not given) it was -0.507% [at 26.5 µM].
`CC(C)(C)OOC(C)(C)C`: the Potency result is “inactive”.
With `c1ccoc1`, the “activation” value was -0.0298%.
For the compound `NCCc1ccc(O)cc1`, the Potency entry is “inactive”.
Still for that read-out and setting: then `NN=C(N)N`, with “inactive”.
Same read-out and setting: then `CC(C)NC(=O)N1CC(=O)N(c2cc(Cl)cc(Cl)c2)C1=O`, with “inactive”; and `OCCCCO`, with “inactive”.
The same measure, in the same setting: then `N#CC(Br)Br`, with “inactive”.
For the compound `CCCCCCCCCCCCBr`, the “activation” value is 0.587%.
As to `CCC(Cl)[N+](=O)[O-]` (stereo not given), the “activation” value was -0.319%.
Take `CCCCCCCCCCCCCCCC[N+](C)(C)C`: the Potency entry is “inactive”.
The same measure, in the same setting: then `Clc1ccccc1-c1nnc(-c2ccccc2Cl)nn1`, with “inactive”; and `CC(=O)[O][Hg][c]1ccccc1`, with “inactive”; and `CCCCCCCCCCCCn1cc[n+](C)c1`, with “inactive”.
Same read-out and setting: then `CCCCCCCCCC(CC)c1ccc(S(=O)(=O)O)cc1` (stereo not given), with “inactive”.
